Assay outcomes: PubChem, National Center for Advancing Translational Sciences (NCATS)
Only a selection was taken, and hits are over-represented in it overall.
VACV mCherry inh = inhibitors of vaccinia virus infection (mCherry reporter signal); Vaccinia virus mCherry reporter infection, fluorescence; Potency, µM (highest dose often 36.5 µM), for inactives: top-dose activity change, negative = inhibition, usual class: inhibitors; actives 0.63% (n = 310,000); AID 720579; calls by dose curve; tested in A549 cells; note: potency is the fitted concentration of half-maximal effect; % is set by controls: 0 for no effect and ±100 for the full control effect; nearly all actives have a fitted effect of over 35% in size
Lassa entry inh = inhibitors of Lassa virus binding or cell entry | Potency, µM (titrated, usually from 37.9 µM), for the others: at the top dose activity change, negative = inhibition, actives largely listed as inhibitors | AID 540256 | Lassa virus pseudotype entry inhibition, cell reporter | actives 1.2% (n = 300,000); calls by dose curve; tested in HEK293 cells; note: potency is the fitted concentration of half-maximal effect; % is set by controls: 0 for no effect and ±100 for the full control effect; nearly all actives have a fitted effect of over 50% in size
VACV Venus inh = inhibitors of vaccinia virus (Venus reporter) | Vaccinia virus Venus reporter expression, fluorescence | Potency, µM (series often up to 36.5 µM), for the others: at the highest dose activity change, negative = inhibition, usual class: inhibitors | actives 0.46% (n = 330,000) | AID 720580; calls by dose curve; tested in A549 cells; note: potency is the fitted concentration of half-maximal effect; % is set by controls: 0 for no effect and ±100 for the full control effect; nearly all actives have a fitted effect of over 30% in size
Marburg entry inh = blocks Marburg virus binding to or entry into cells; Marburg virus pseudotyped entry inhibition, cell reporter; Potency, µM (titrated, usually from 37.8 µM), for the others: at the highest dose activity change, negative = inhibition, hits mostly inhibitors; actives 1.8% (n = 300,000); calls by dose curve; tested in HEK293 cells; note: potency is the fitted concentration of half-maximal effect; % is set by controls: 0 for no effect and ±100 for the full control effect
CHX counter = counter-screen hit for Shiga toxin inhibitors, cycloheximide | cell reporter, cycloheximide protein synthesis inhibition counterscreen | max response, % | actives 12% (n = 300,000) | AID 2314; in the data active = max response mostly above about 13%, no sharp cut-off; inactive = mostly below about 14%; note: read at 38.3 µM for the half of the compounds with a filed dose; 0% is about no effect
Shiga toxin inh = Shiga toxin inhibition; Vero cells, Shiga toxin protein synthesis inhibition reporter; inhibition, % at 38.7 µM; actives 9.2% (n = 290,000); AID 2315; in the data active = inhibition mostly above about 28%, no sharp cut-off; inactive = mostly below about 43%; note: 0% is about no effect
An asterisk follows results filed as active; [ ] = another dose, or the depositor's remark.

What do the screens show for `CCC(=O)N1CCc2cc(CNC(=O)c3ccccc3C)ccc21`?
VACV mCherry inh: -9%; Lassa entry inh: 1%[46.1 µM]; VACV Venus inh: -1%

Results for Cc1cc(C)nc(-n2ncc3c2CC(c2cccc(Cl)c2)CC3=O)n1 (stereo unspecified) ?
VACV mCherry inh: 10µM*; Lassa entry inh: inconclusive; VACV Venus inh: inconclusive; Marburg entry inh: 5.6µM*; CHX counter: 1; Shiga toxin inh: -14

How did CC(=O)N1CCCC(C)(C(=O)Nc2ccc3nc(C)ccc3c2)C1 (stereo unspecified) do in these assays?
VACV mCherry inh: 13%; VACV Venus inh: -4%

Results for Cc1sc2nc(CSc3nc4ccccc4s3)[nH]c(=O)c2c1C ?
CHX counter: 21*; Shiga toxin inh: 80

What do the screens show for `COC(=O)c1nn(-c2ccc3c(c2)CCN3C(C)=O)cc1O`?
Lassa entry inh: 2.6µM*; Marburg entry inh: inconclusive; CHX counter: -11; Shiga toxin inh: -36

How did CC(=O)Nc1ccc(NC(=O)CC(C)n2ccnc2)cc1 (stereo unspecified) do in these assays?
VACV mCherry inh: 0%; Lassa entry inh: 12%[46.1 µM]; VACV Venus inh: -7%; Marburg entry inh: -7%[46.1 µM]; CHX counter: -5; Shiga toxin inh: -8

What do the screens show for `COC(=O)C1CCN(C(=O)c2ccc3nccnc3c2)CC1`?
VACV mCherry inh: -14%; Lassa entry inh: 1%[46.1 µM]; VACV Venus inh: -1%; Marburg entry inh: 7%[46.1 µM]; CHX counter: 5; Shiga toxin inh: -6

Results for COC(=O)c1cc2oc3ccccc3c2n1CC(=O)Nc1ccccc1OC ?
Lassa entry inh: -20%; VACV Venus inh: -28%; Marburg entry inh: -12%; CHX counter: -1; Shiga toxin inh: 20

What do the screens show for `CN(C)c1cccc2c(S(=O)(=O)N3CCOCC3)cccc12`?
VACV mCherry inh: inactive; Lassa entry inh: 1%; VACV Venus inh: -25%; Marburg entry inh: -12%; CHX counter: -1; Shiga toxin inh: -10

How did NC(=O)CCCn1c(C(=O)c2ccc(Cl)cc2)c2ccc(C(F)(F)F)cc2[n+]1[O-] do in these assays?
VACV mCherry inh: -15%; VACV Venus inh: -21%

What do the screens show for `CC(=O)OC[C@H]1O[C@H](CC=NO[C@@H](C)c2cc(-c3c(C)cc(C)cc3C)no2)C=C[C@@H]1OC(C)=O`?
Marburg entry inh: -3%[14.2 µM]

Results for COc1cc(OC)c(NC(=O)N2CCc3c(sc4c3CCCC4)C2c2ccccc2)cc1Cl (stereo unspecified) ?
VACV mCherry inh: -20%; Lassa entry inh: -10%[46.1 µM]; VACV Venus inh: -6%

What do the screens show for `COc1cccc(-c2cc(C(=O)N3CCN(C(c4ccccc4)c4ccccc4)CC3)no2)c1`?
VACV mCherry inh: -22%; Lassa entry inh: -21%; VACV Venus inh: -9%; Marburg entry inh: -4%; CHX counter: 21; Shiga toxin inh: 22

What do the screens show for `O=C(Nc1ccc(Cl)cc1)c1cc2c(Cl)nc3ccccc3c2s1`?
VACV mCherry inh: 1%; Lassa entry inh: -5%[46.1 µM]; VACV Venus inh: -3%; Marburg entry inh: 0%[46.1 µM]

Results for COc1ccc(C(=O)C2CCCN(C(=O)c3n[nH]c4c3CCCC4)C2)cc1OC (stereo unspecified) ?
VACV mCherry inh: inactive; Lassa entry inh: -5%[46.1 µM]; VACV Venus inh: -10%; Marburg entry inh: -22%[46.1 µM]; CHX counter: 16*; Shiga toxin inh: 30

How did O=C(CSc1nnnn1Cc1ccccc1)Nc1ccc2c(c1)OCCO2 do in these assays?
VACV mCherry inh: inactive; Lassa entry inh: 9%; VACV Venus inh: -12%; Marburg entry inh: 22%; CHX counter: 23*; Shiga toxin inh: 65

Results for O=C(CCCc1nc2ccccc2s1)N1CCN(c2ccccc2)CC1 ?
VACV mCherry inh: inactive; Lassa entry inh: 10%; VACV Venus inh: -10%; Marburg entry inh: inconclusive; CHX counter: 2; Shiga toxin inh: -5

What do the screens show for `Cc1ccc(SCCNC(=O)CN(c2ccccc2)S(=O)(=O)N(C)C)cc1`?
VACV mCherry inh: -12%; Lassa entry inh: -25%[46.1 µM]; VACV Venus inh: 0%; Marburg entry inh: 26%[46.1 µM]

What do the screens show for `Cc1cc2nc(-c3ccc[nH]c3=O)n(Cc3ccccc3F)c2cc1C`?
VACV mCherry inh: -1%; Lassa entry inh: 12%; VACV Venus inh: 4%; Marburg entry inh: inconclusive; CHX counter: 38*; Shiga toxin inh: 43*

What do the screens show for `COc1ccc(C/C(C)=N/NC(=O)c2ccc(Cl)cc2)cc1`?
VACV mCherry inh: inactive; Lassa entry inh: -8%; VACV Venus inh: -6%; Marburg entry inh: 12%[46.1 µM]; CHX counter: 14*; Shiga toxin inh: 37*

What do the screens show for `CCCN1C(=O)/C(=C/c2ccc(N3CCCC3)c(C)c2)NC1=S`?
Lassa entry inh: inconclusive; Marburg entry inh: inconclusive; CHX counter: 19*; Shiga toxin inh: 50*

Results for Cn1c(=O)c2nc(SCC(=O)Nc3ccc(OC(F)(F)F)cc3)n(C)c2n(C)c1=O ?
VACV mCherry inh: -17%; Lassa entry inh: -1%[46.1 µM]; VACV Venus inh: -17%

Results for O=C(COC(=O)CCc1nc2ccccc2c(=O)[nH]1)NC1CCS(=O)(=O)C1 (stereo unspecified) ?
CHX counter: 34*; Shiga toxin inh: 26

What do the screens show for `O=C(COC(=O)Cn1ccc(=O)[nH]c1=O)Nc1ccc(F)cc1`?
VACV mCherry inh: -14%; Lassa entry inh: inconclusive; VACV Venus inh: -2%; Marburg entry inh: inconclusive

How did O=C(NCCC1=CCCCC1)c1cc(-c2ccncc2)nc2ccccc12 do in these assays?
VACV mCherry inh: inactive; Lassa entry inh: 26%; VACV Venus inh: -13%; Marburg entry inh: -4%[46.1 µM]; CHX counter: 4; Shiga toxin inh: -9

Results for O=C(c1ccc(Br)cc1)N1CCC(C(=O)N2CCN(c3ccccc3)CC2)CC1 ?
CHX counter: -6; Shiga toxin inh: -7

What do the screens show for `Cc1nnc(SCC(=O)Nc2ccccc2)c2ccccc12`?
VACV mCherry inh: -1%; Lassa entry inh: -19%; VACV Venus inh: 2%; Marburg entry inh: -4%[46.1 µM]; CHX counter: 48*; Shiga toxin inh: 46*

How did O=C(Nc1cccc([N+](=O)[O-])c1)Nc1ccc2c(c1)OCCO2 do in these assays?
VACV mCherry inh: -24%; Lassa entry inh: -3%; VACV Venus inh: -26%; Marburg entry inh: -29%[46.1 µM]; CHX counter: 33*; Shiga toxin inh: 53

How did Clc1ccc(-c2nnc(-c3ccccc3Cl)o2)cc1 do in these assays?
VACV mCherry inh: -7%; Lassa entry inh: inconclusive; VACV Venus inh: -10%; Marburg entry inh: inconclusive; CHX counter: 46*; Shiga toxin inh: 115*

Results for Cc1ccc(C(=O)NCCCc2ccccc2)c(C)c1 ?
VACV mCherry inh: 1%; Lassa entry inh: inconclusive; VACV Venus inh: -1%; Marburg entry inh: inconclusive; CHX counter: 42*; Shiga toxin inh: 60*

What do the screens show for `C/C(=N\NC(=O)c1ccccc1OCCOc1ccccc1)c1ccccc1F`?
VACV mCherry inh: inconclusive; Lassa entry inh: inconclusive; VACV Venus inh: -25%; Marburg entry inh: 11µM*

How did CC1CCN(c2ccc(-c3cccc(NC(=O)C(F)(F)F)c3)nn2)CC1 do in these assays?
VACV mCherry inh: -14%; Lassa entry inh: 2.2µM*; VACV Venus inh: -9%; Marburg entry inh: inconclusive; CHX counter: -16; Shiga toxin inh: -27

What do the screens show for `CC(C)c1cc(C(=O)N/N=C/C=C/c2ccccc2)n[nH]1`?
Lassa entry inh: -2%; Marburg entry inh: 22%; CHX counter: 1; Shiga toxin inh: 15
